Laboratory results: PubChem BioAssay AID2551 (National Center for Advancing Translational Sciences (NCATS), 2010)
About 17,000 (5.5%) of roughly 310,000 compounds were called active. Roughly 11% stayed inconclusive and do not appear here. The call rests on the fitted dose curve; in most records, active means well fitted inhibition curve with a large enough effect; inconclusive means small, poorly fitted or top-dose-only effect, or effect the other way; inactive means no such curve, though single readings can be large or run the other way. The list comes from a sample in which actives are over-represented; it also holds similar structures and randomly drawn compounds. A call without a number means that no potency is given here.

target: Nuclear receptor ROR-gamma (Mus musculus) (UniProt P51450); experiment: qHTS for inhibitors of ROR gamma transcriptional activity; conditions: Drosophila S2 Gal4-RORgamma UAS-luciferase reporter, 20 h; series mostly up to 53.6 µM; further: nearly all actives have a fitted effect of over 60% in size
In short: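 Schneider cells (Drosophila), stable Gal4 DBD–ROR gamma + UAS-luc; 1 hr cmpd preincubation; Cu2+ induction 700 uM final; 20 hr ambient; luminescence.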
Potency means the concentration at half of the fitted maximal effect.

Sequence of Nuclear receptor ROR-gamma (Mus musculus) (P51450 whole entry, looked up, the tested form may be a part): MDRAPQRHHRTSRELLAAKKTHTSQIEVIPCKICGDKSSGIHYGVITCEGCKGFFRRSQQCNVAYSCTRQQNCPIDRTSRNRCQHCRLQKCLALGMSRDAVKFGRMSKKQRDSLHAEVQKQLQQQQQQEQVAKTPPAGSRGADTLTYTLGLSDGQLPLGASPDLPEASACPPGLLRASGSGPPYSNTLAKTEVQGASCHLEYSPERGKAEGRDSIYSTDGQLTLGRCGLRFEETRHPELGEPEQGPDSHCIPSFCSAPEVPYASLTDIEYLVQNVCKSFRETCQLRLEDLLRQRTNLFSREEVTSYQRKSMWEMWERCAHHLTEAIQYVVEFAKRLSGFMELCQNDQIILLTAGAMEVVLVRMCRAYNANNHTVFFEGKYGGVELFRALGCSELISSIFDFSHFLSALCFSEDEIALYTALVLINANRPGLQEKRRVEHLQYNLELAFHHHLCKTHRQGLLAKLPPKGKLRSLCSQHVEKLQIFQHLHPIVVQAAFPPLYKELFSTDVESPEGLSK

Row | Structure (SMILES) | Potency
1 | NS(=O)(=O)c1ccc(CCNC(=S)Nc2ccc(S(N)(=O)=O)cc2)cc1 | inactive
2 | CSc1ncccc1C(=O)Nc1ccc(C)cn1 | inactive
3 | COc1ccccc1CNc1ccnc(-c2c(C)noc2C)n1 | inactive
4 | O=C(C1CCN(Cc2ccc(Cl)cc2)CC1)N1CCN(Cc2ccc3c(c2)OCO3)CC1 | inactive
5 | COc1ccc(C(O)(C2CCCCC2)C(CN2CCCC2)c2ccccc2)cc1 (configuration not stated) | inactive
6 | CC1=C(C(=O)OC2CCCCC2)C(c2ccccc2F)NC(=O)N1 (configuration not stated) | inactive
7 | N#CC1=C(N)Oc2[nH]c(=S)[nH]c(=O)c2C12C(=O)Nc1ccccc12 (configuration not stated) | inactive
8 | CCCNC(=O)CCc1c(C)nc2c(c(C)nn2-c2ccccc2)c1C | inactive
9 | CCOc1ccc(N/C=C/C(=O)c2cc(OC)c(OC)c(OC)c2)cc1 | inactive
10 | CC1CC(=S)Nc2ccccc2N1Cc1ccccc1 (configuration not stated) | 1410 nM (active)
11 | CCc1nn(CCCC(=O)Nc2ccc(C)c(C)c2)c(=O)c2cc3occc3n12 | inactive
12 | c1ccc(-c2noc(-c3cccs3)n2)nc1 | 1260 nM (active)
13 | O=C(Nc1ccc(NC(=O)c2ccco2)c(Cl)c1)c1cccc([N+](=O)[O-])c1 | inactive
14 | COC1=C(N2CCOCC2)C(=O)c2ccccc2C1=O | inactive
15 | COc1ccc(-c2nc(N)ncc2-c2ccc(Cl)cc2)c(O)c1 | inactive
16 | CC(C)(C)c1nnc(N/N=C/c2ccc(O)cc2)n(N)c1=O | 1260 nM (active)
17 | CC1CC(=O)N(CC(=O)Nc2cccc(Cl)c2)c2ccccc2S1(=O)=O (configuration not stated) | inactive
18 | CCn1ccnc1CN(C)C(=O)c1cc(COc2ccc(Cl)cc2OC)on1 | inactive
19 | Cc1cccc(C(=O)Nc2nnc(Cc3c[nH]c4ccccc34)s2)c1 | inactive
20 | C=CS(=O)c1sc(Cl)c(N2CCOCC2)c1[N+](=O)[O-] (configuration not stated) | 4470 nM (active)
21 | CCn1c(SCC(=O)NC2CCCC2)nnc1-c1ccoc1C | inactive
22 | Cc1ccc(-c2cc(C(=O)N/N=C/C=C/c3ccccc3)n[nH]2)o1 | 7080 nM (active)

Row | Structure (SMILES) | Potency
23 | COc1ccc(CNS(=O)(=O)c2ccc(-c3cnc(C4CC4)o3)cc2)cc1 | inactive
24 | O=C(O)c1cc([N+](=O)[O-])c(Nc2cccc3ccccc23)c([N+](=O)[O-])c1 | inactive
25 | CN(C)CCOC1c2ccccc2-c2ccccc21 | inactive
26 | O=C(NNC(=S)NC(=O)c1cn(-c2ccccc2)nc1-c1ccccc1)c1ccncc1 | 2820 nM (active)
27 | COc1ccc(CCN2CC(C(=O)NCCN3CCNC3=O)CCC2=O)cc1 (configuration not stated) | inactive
28 | O=C(NCc1ccncc1)C(=O)NCC1OCCN1S(=O)(=O)c1ccc(Br)cc1 (configuration not stated) | inactive
29 | O=C(c1ccccc1F)N1CCN(S(=O)(=O)c2ccc(Br)cc2)CC1 | inactive
30 | COc1ccc(NC(=O)CCC(=O)Nc2cc(OC)c(NC(=O)c3ccco3)cc2OC)c(OC)c1 | inactive
31 | O=C(O)/C=C/C(=O)Nc1ccc(F)cc1F | inactive
32 | O=C(Cn1cnc2ccccc21)N/N=C/c1ccco1 | 12600 nM (active)
33 | Cc1ccc(-c2cnc(NC(=O)CCC(=O)N(C)Cc3ccccc3)n2C)cc1 | 2240 nM (active)
34 | COc1ccc(/C=C(\C#N)c2c[nH]c3ccccc23)cc1 | inactive
35 | CCc1nnc(NC(=O)CCC(=O)N2CCN(c3cc(C)ccc3C)CC2)s1 | inactive
36 | Cc1c(C(=O)NC(C)C2CC3CCC2C3)cccc1[N+](=O)[O-] (configuration not stated) | inactive
37 | Cc1ccc(C(=O)NCC(=O)NCc2cc(=O)n(C)c(=O)n2C)cc1 | inactive
38 | O=C(Nc1ccc2oc(-c3ccccc3F)nc2c1)c1ccco1 | inactive
39 | Cc1cc(C)c2nc(SCC(=O)N(C)C3CCS(=O)(=O)C3)cc(C)c2c1 (configuration not stated) | inactive
40 | COC(=O)CSc1nc2ccccc2c(=O)n1Cc1ccccc1 | inactive
41 | CC(C)C(=O)Nc1cccc(NC(=O)c2ccc([N+](=O)[O-])cc2Cl)c1 | inactive
42 | COc1ccc(CNc2nccs2)cc1 | inactive
43 | C=CCNC(=S)N/N=C/c1ccc(C)s1 | inactive
44 | CCOC(=O)c1cc(Sc2ccccc2N)cc(C(=O)OCC)n1 | inactive

Row | Structure (SMILES) | Potency
45 | COc1ccc(NC(=O)CCCN2C(=O)C(c3ccccc3)Oc3cccnc32)cc1 (configuration not stated) | inactive
46 | Cc1cccc(NC(=S)NCc2ccc3[nH]c4c(c3c2)CCCC4)c1 | 1580 nM (active)
47 | C=CCn1c(SCC(=O)NC23CC4CC(CC(C4)C2)C3)nc(O)cc1=O | inactive
48 | CCN(CC)c1ccc(/C=N/Nc2nc(C)cc(=O)[nH]2)cc1 | inactive
49 | COc1cccc(CN(C)CC2CCCN(CCc3ccc(Cl)cc3)C2)c1OC (configuration not stated) | inactive
50 | N=C1C(c2nc3ccccc3s2)=C(O)CN1NC(=O)c1ccc([N+](=O)[O-])cc1 | 2820 nM (active)
51 | CC(=O)c1nc2ccccc2n1Cc1ccccc1 | inactive
52 | O=C(Nc1cc2ccccc2oc1=O)C1CCCCC1 | inactive
53 | Oc1ccccc1-c1cc(-c2ccc(Cl)cc2)n[nH]1 | 7080 nM (active)
54 | COc1ccc(C(=O)NC(=S)N2CCNC(=O)C2CC(=O)OC(C)C)cc1 (configuration not stated) | 4470 nM (active)
55 | Cc1nc(=O)c(-c2ccccc2)c(C)n1-c1ccc(Br)cc1 | inactive
56 | COc1ccc(C(=O)Nc2ccc(NC(=O)C(C)C)nc2)cc1 | inactive
57 | O=C(Nn1cnnc1)c1cc(Cl)ccc1Cl | inactive
58 | O=C(Nc1ccncc1)Nc1ccc(F)cc1 | inactive
59 | CN(C(=O)CC1C(=O)NCCN1Cc1ccc2ccccc2c1)C1CCOCC1 (configuration not stated) | inactive
60 | CN(C)c1ccc(CNC(=O)CN2C(=O)COc3ccc(S(=O)(=O)N4CCCC4)cc32)cc1 | inactive
61 | Cc1[nH]n(-c2ccccc2)c(=O)c1N=Nc1ccccc1C(=O)N1CCCCC1 | inactive
62 | Cc1cc(-c2csc(N)n2)c(C)n1Cc1ccccc1 | inactive
63 | COc1cccc(NC(=S)N(Cc2ccc(C)cc2)Cc2ccccn2)c1 | inactive
64 | CCC(=O)Nc1ccc(-c2ccc(N3CCCCC3)nn2)cc1 | 4470 nM (active)
65 | COc1ccc(NC(=O)CN2C(=O)CSc3ccc(S(=O)(=O)N4CCC(C)CC4)cc32)cc1 | inactive
66 | O=C(c1ccc2nc(N3CCOCC3)sc2c1)N1CCN(c2ccc(Cl)cc2)CC1 | inactive

Row | Structure (SMILES) | Potency
67 | O=C(CCC1CCCN(C(=O)c2ccc(F)c(F)c2)C1)N1CCN(c2ccccn2)CC1 (configuration not stated) | inactive
68 | Cc1ccc2[nH]c(=O)c(CC(=O)O)c(-c3ccccc3)c2c1 | inactive
69 | Cc1cccc(NS(=O)(=O)c2cc(Cl)ccc2Cl)n1 | inactive
70 | CC(C)=C(NC(=O)c1ccccc1)C(=O)N/N=C(\C)c1ccccc1O | 891 nM (active)
71 | CCNC(=O)N1c2ccccc2Sc2ccccc21 | inactive
72 | Cc1ccccc1NC(=O)C1CCN(C(=O)NC2CCCCC2)CC1 | inactive
73 | COc1cc(C(=O)N/C(=C\c2cn(C)c3ccccc23)C(=O)N2CCOCC2)cc(OC)c1OC | inactive
74 | CS(=O)(=O)c1ccc2nc(NC(=O)c3ccc(N4CCCC4=O)cc3)sc2c1 | inactive
75 | O=C(NCCc1ccccc1)c1ccc2c(c1)N(Cc1ccccc1)CCS2 | inactive
76 | Cc1sc2nc(SCCO)n(-c3ccccc3)c(=O)c2c1C | inactive
77 | CC(C(=O)NCCc1ccc(S(N)(=O)=O)cc1)N1C(=O)CC(C)(C)Sc2ccccc21 (configuration not stated) | inactive
78 | COC(=O)[C@@H]1CC(O)CN1C(=O)C12CC3CC(CC(C3)C1)C2 (some centres not stated) | inactive
79 | CCOc1nc(NCCN2CCOCC2)nc(Nc2ccc(C)cc2)n1 | inactive
80 | Cc1ccc(OCC(=O)c2cc(C)n(Cc3ccco3)c2C)c([N+](=O)[O-])n1 | inactive
81 | COc1ccc(/C=C/C(=O)NC(=S)N2CCCC(C(N)=O)C2)cc1 (configuration not stated) | inactive
82 | Cc1cc(Cl)c2oc(C(=O)N(C)C(C)c3ccccn3)c(C)c2c1 (configuration not stated) | inactive
83 | Cc1ccc(-c2nc(C)sc2CC(=O)O)cc1 | inactive
84 | CCN(CC)CCn1c(N)c(S(=O)(=O)c2ccccc2)c2nc3ccccc3nc21 | inactive
85 | COc1ccc2[nH]c(=S)cc(C)c2c1 | 7080 nM (active)
86 | Cc1ccc(NC(=O)CSc2nnc(CNC(=O)c3ccccc3F)o2)cc1Cl | inactive
87 | COc1ccc(CN(C)C(=O)Cc2ccsc2)c(OC)c1OC | inactive
88 | Cc1cc(NC(=O)CCC(=O)N(CC(=O)NC2CCCC2)c2ccc(F)cc2)no1 | inactive

Row | Structure (SMILES) | Potency
89 | CC(C)(C)c1ccc(C(CC(=O)O)NS(=O)(=O)Cc2ccccc2)cc1 (configuration not stated) | inactive
90 | COc1ccccc1N1CCC(N2CCN(CC(C)(C)C)C(CCO)C2)CC1 (configuration not stated) | inactive
91 | COC(=O)c1ccccc1NC(=O)C1CCN(C(=O)N2CCOc3ccccc32)CC1 | inactive
92 | CCc1cccc(OC2OC(CO)C(O)C(O)C2NC(C)=O)c1 (configuration not stated) | inactive
93 | CN(Cc1ccccc1)C(=O)C1CCCN(c2ncnc3c2nc2n3CCCCC2)C1 (configuration not stated) | inactive
94 | Cc1cc(NS(=O)(=O)c2ccc(NC(=O)c3cccnc3)cc2)nc(C)n1 | inactive
95 | CCCC[C@H]1COCCS(=O)(=O)N1Cc1cccc(Cl)c1 | inactive
96 | Cn1c(NC(=O)c2ccccc2)nc2ccccc21 | 1000 nM (active)
97 | Cc1noc(C)c1C(=O)OCC(=O)/C=C1\N(C)c2ccccc2C1(C)C | inactive
98 | CC1(C)C(c2cccs2)=[N+]([O-])C2(CCCCC2=O)N1O (configuration not stated) | inactive
99 | C=CCn1c(C)cc(C2=NNC(=NCC)SC2)c1C | 562 nM (active)
100 | COc1ccc2nc(SCC(=O)Nc3c(C)cc(C)cc3C)[nH]c2c1 | inactive
101 | CCOC(=O)c1ccc(N2C(=O)CC(N(C)Cc3ccccc3)C2=O)cc1 (configuration not stated) | inactive
102 | Cc1nnc(SCC(=O)N/N=C/c2cn(-c3ccccc3)nc2-c2ccc(F)cc2)n1-c1ccccc1 | inactive
103 | COc1ccc(N2CCN(S(=O)(=O)c3ccc4c(c3)N(C(C)=O)CCO4)CC2)cc1 | inactive
104 | Cc1oc(-c2ccccc2F)nc1CS(=O)CC(=O)NCCN1CCCCC1C (configuration not stated) | inactive
105 | Cc1cc(SCC(=O)NCCN2C(=O)CSC2=O)nc2ccccc12 | 11200 nM (active)
106 | C/C(=N\NC(=O)c1ccoc1C)c1ccccc1O | 158 nM (active)
107 | O=c1[nH]c(CCl)nc2cc(-c3ccc(Cl)cc3)sc12 | 7080 nM (active)
